Source: PubChem BioAssay
Marburg entry inh = blocks Marburg virus binding to or entry into cells; AID 540276; Potency, µM (top dose mostly 37.8 µM), inactives show top-dose activity change, negative = inhibition, actives largely listed as inhibitors; Marburg virus pseudotyped entry inhibition, cell reporter; actives 1.8% (n = 300,000); calls by dose curve; tested in HEK293 cells; further: potency means the concentration at half of the fitted maximal effect
HCV inh = inhibitors of hepatitis C virus infection | Huh7.5.1 HCVcc-Cre infection, luciferase reporter, 44 h | Potency, µM (highest dose often 41.8 µM), for inactives: top-dose activity change, negative = inhibition, most hits filed as inhibitors | actives 3.4% (n = 340,000) | AID 651820; active means well fitted inhibition curve with a large enough effect; inconclusive means small, poorly fitted or top-dose-only effect, or another doubt; inactive means no such curve, though single readings can be large or run the other way; further: potency means the concentration at half of the fitted maximal effect
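Cells (1,000/well) were plated 4 h before compound, then infected with HCVcc-Cre virus (~0.5 moi). After 44 h further culture, infection was read as luciferase luminescence following a 15 min substrate incubation at room temperature.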
FMDV inh = blocks foot and mouth disease virus; FMDV antiviral cell-based qHTS; Potency, µM (top dose mostly 57.9 µM), inactives show top-dose activity change, negative = inhibition, actives largely listed as inhibitors; actives 1.2% (n = 410,000); AID 1159524; calls by dose curve; tested in HEK293T cells; further: read-out not given here; potency means the concentration at half of the fitted maximal effect; nearly all actives have a fitted effect of over 45% in size
Lassa entry inh = blocks Lassa virus binding to or entry into cells | actives 1.2% (n = 300,000) | Potency, µM (series often up to 37.9 µM), inactives show at the highest dose activity change, negative = inhibition, usual class: inhibitors | AID 540256 | Lassa virus pseudotype entry inhibition, cell reporter; calls by dose curve; tested in HEK293 cells; further: potency means the concentration at half of the fitted maximal effect; nearly all actives have a fitted effect of over 50% in size
HCMV inh = inhibitors of human cytomegalovirus. activity change, negative = inhibition, % at 57.5 µM. AID 1259415. actives 4.5% (n = 410,000). HFF cells, HCMV-luciferase reporter, 72 h; hits give low values; in the data active means activity change below about -60%; inconclusive means no clear call, values can overlap the other calls; inactive means above about -39%
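Two compound doses tested in HFFs infected with HCMV-luciferase, MOI 1 PFU/cell, 72 h at 37C. Lysate luminescence read with OneGlo; data normalized against buffer-only and 10uM Salinomycin inhibitor controls.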
* = called active by the depositor; ? = inconclusive; nt = no result given; [ ] = remark or other dose. Sampled rows, rich in hits. Any-hit rate of the full collection: about 7.9%. On the % scale 0 is the no-effect control and ±100 the full control effect.

SMILES	Marburg entry inh	HCV inh	FMDV inh	Lassa entry inh	HCMV inh
CN(C)CCCN1C(=O)c2cccc3cccc(c23)C1=O	?	?	-10%	-18%	-64*
COc1ccc(Cn2cccc(NC(=O)Nc3ccc(F)cc3)c2=O)cc1	nt	?	-30%	nt	?
Cc1onc(-c2ccccc2Cl)c1C(=O)Nc1cccc2cccnc12	?	7.1µM*	?	?	-99*
NC(=O)c1nsc(C(=O)N(Cc2ccc(F)cc2)C(C(=O)NCC2CCCO2)c2ccc(F)cc2)c1N (stereo not given)	11µM*	-13%	16%	-8%	-2
COc1ccccc1OCC(=O)NNC(=O)C1CCN(c2ncnc3sc(C)c(C)c23)CC1	nt	11µM*	18µM*	nt	-29
Cc1c(NC(=O)CN2C(=O)NC3(CCCC3)C2=O)c(=O)n(-c2ccccc2)n1C	6%	-3%	11%	4%	-101*
COc1ccc(Br)cc1CNC(=O)C(C)n1nc(C)n2c(cc3occc32)c1=O (stereo not given)	-27%[46.1 µM]	nt	-9%	nt	?
CCOc1ccc(NC(=O)c2c(Nc3ccccc3C)sc(C(=O)c3ccc(Cl)cc3)c2N)cc1	nt	nt	?	-62%[46.1 µM]	22
COc1ccc(C2CC(c3ccccc3O)=NN2c2ccccc2)cc1 (stereo not given)	-7%[46.1 µM]	-25%	-7%	5%	17
O=C(/C=C/c1ccc(Br)cc1)NC(=O)c1ccccc1O	8%[14.2 µM]	0%	-60%	-18%	-102*
O=C(NC12CC3CC(CC(C3)C1)C2)c1ccc(-c2cccc(Cl)c2)o1	-25%	?	29%	-21%	-63*
Cc1ccc(NCCN(C)C)c2c(=O)c3cc(O)ccc3sc12	?	10µM*	-23%	4µM*	-99*
CCc1nc2ccccc2nc1N1CCN(S(=O)(=O)c2ccccc2)CC1	?	5%	?	?	-68*
Nc1c(C(=O)NCc2ccco2)c2nc3ccccc3nc2n1CCN1CCOCC1	?	8%	-21%	-5%	-94*
COc1ccccc1OCCn1c(C(C)Oc2ccccc2)nc2ccccc21 (stereo not given)	?	nt	-18%	?	-4
Cc1ccc(C)n1-c1ccc(C(=O)NC2CCN(Cc3ccccc3)CC2)cc1	?	?	?	?	-62*
C=CCc1ccc(OCCCCNC(C)CC)c(OC)c1 (stereo not given)	?	8.9µM*	-8%	-13%	-21
O=c1n(CCCN2CCN(C3CCCC(Cl)C3)CC2)nc2ccccn12 (stereo not given)	40%	nt	nt	nt	nt
FC(F)(F)c1ccc2c(c1)ncc1c(-c3ccccc3)nn(-c3ccccc3)c12	?	nt	-19%	1%[46.1 µM]	6
O=C1c2[nH]nc(-c3ccccc3O)c2C(c2ccc(Cl)cc2)N1CCc1ccccc1 (stereo not given)	?	nt	?	?	-95*
S=C(Nc1ccc(Cl)cc1)NC1CC2CCC(C1)N2Cc1ccccc1 (stereo not given)	?	?	-25%	0%	?
C=CCN=C1NN=C(c2cc(C)n(CCOC)c2C)CS1	?	-4%	4.5µM*	?	-96*
CCN(CC)CCSc1nnc2c3ccccc3n(Cc3ccccc3)c2n1	nt	11µM*	-30%	nt	?
COc1ccc(-c2nc3cnc(OC)nc3n(-c3ccc(OC)cc3)c2=O)cc1	nt	nt	6%	nt	nt
Cc1ccc(C)c2c1cc(C)c1nnc(SCc3ccccn3)n12	24%	19%	1%	-1%	29
SMILES	Marburg entry inh	HCV inh	FMDV inh	Lassa entry inh	HCMV inh
N#CCC(=O)Nc1sc2c(c1C(N)=O)CCCC2	nt	-4%	-6%	nt	-62*
CCOc1ccc(C(=O)Nc2cccc(-c3nc4cccnc4o3)c2)cc1Cl	8%	11µM*	8%	26µM*	nt
Cc1ccc(C(=O)CSc2cnc3ccccc3n2)cc1C	18µM*	-29%	?	?	-61*
c1ccc(N2CCN(c3nc(-c4ccccn4)nc4ccccc34)CC2)cc1	?	3.2µM*	?	?	-99*
CCOC(=O)c1c(C)oc2nc(C)nc(NCC3CCN(Cc4ccccc4C)CC3)c12	nt	nt	-9%	17%[46.1 µM]	-104*
Cc1cccc(C(=O)N(Cc2nc3ccccc3c(=O)[nH]2)C2CCCC2)c1	?	-18%	-25%	?	23
COc1ccc(N(C)C(=O)c2cc3c(s2)-c2ccc(Cl)cc2S(=O)(=O)C3)c(OC)c1	nt	?	28µM*	nt	?
COc1ccc(-c2cc(C(F)(F)F)nc(SCCC(=O)Nc3ccc(O)cc3)n2)cc1	-2%[46.1 µM]	nt	-25%	-9%[46.1 µM]	?
CN(Cc1cccc(F)c1)C(=O)c1cccc(S(=O)(=O)N2CCN(Cc3ccccc3)CC2)c1	-20%	-25%	?	11%	nt
COc1cc(-c2n[nH]c3ccnc(-c4cccc(OC(F)(F)F)c4)c23)cc(OC)c1OC	nt	nt	nt	nt	-18
O=C1C(=O)c2ccccc2C(O)=C1c1ccccc1F	-14%	12%	?	4%	-18
CCn1cc(/C=C(\NC(=O)c2ccc(C)cc2)C(=O)NCCCn2ccnc2)c2ccccc21	?	nt	23%	20%[46.1 µM]	0
COCCCNc1ncnc2sc(C(=O)N3CCOCC3)c(C)c12	nt	nt	-11%	nt	nt
C=CCNC(=O)/C(C#N)=C/c1c(C)nn(-c2ccccc2)c1Cl	7.9µM*	?	-8%	14%	-31
Cc1ccc(C(=O)NCCSC2CCCCC2)cc1S(=O)(=O)Nc1ccccc1	?	?	nt	?	-75*
Cc1ccc2c(CC(=O)Nc3ccc(S(=O)(=O)N4CCCCC4C)cc3)coc2c1 (stereo not given)	-6%[46.1 µM]	nt	14%	-21%[46.1 µM]	0
CCC(=Nc1cccc(C(F)(F)F)c1)c1c(O)n(C)c(=O)n(C)c1=O	1%[46.1 µM]	10%	-31%	-8%	24
CCN1/C(=C/c2cccc[n+]2C)Sc2ccc(OC)cc21	8%	3.5µM*	?	nt	-94*
CC1(c2ccccc2)NC(=O)N(CC(=O)Nc2cc(S(=O)(=O)N3CCOCC3)ccc2Cl)C1=O (stereo not given)	13%[46.1 µM]	2%	-12%	19%[46.1 µM]	?
Cc1ccc2oc(=O)c3cc(C(=O)NCCCOC(C)C)sc3c2c1	-20%[46.1 µM]	nt	7%	3%[46.1 µM]	-1
CCCN(CCC)CCNC(=O)c1sc2nc3n(c(=O)c2c1C)CCCCC3	nt	nt	-15%	-16%[46.1 µM]	-17
O=C(CSc1nnc(CNC(=O)C23CC4CC(CC(C4)C2)C3)n1-c1ccc(F)cc1)Nc1ccccc1	?	?	?	?	36
COc1cccc(CN2CCC3(CCC(CNC(=O)c4ccco4)O3)CC2)c1OC (stereo not given)	nt	nt	-5%	nt	nt
CN=C1SC(CC(=O)Nc2sc(C)c(C)c2C(=O)OC)C(=O)N1C (stereo not given)	-25%	?	nt	-21%	-12
Cc1ccc(NC(=O)CSCC(=O)N=c2sccn2C)cc1	-11%	0%	3%	9%	-2
Cc1ccc(C)c(N2CCN(C(=O)CN3C(=O)c4ccccc4C3=O)CC2)c1	-7%	19%	?	-1%	0
CCOC(=O)C1=C(CN2CCN(c3cccc(OC)c3)CC2)NC(=O)NC1c1ccc(OC)cc1 (stereo not given)	nt	nt	-22%	-13%[46.1 µM]	6
COc1cccc2c1Oc1ncccc1N(C(=O)CCC(=O)NCc1ccc(N(C)C)cc1)C2	nt	nt	-10%	?	10
